Consider ten compounds from PubChem BioAssay (NCI).

Common to all, as to assay: NCI-60 one-dose screen, 48 h (100 = growth as untreated, 0 = no growth, -100 = all killed)
What all share (conditions): 10 µM unless noted

Assay [1] deals with SR leukemia.
In assay [2] the test system is RPMI-8226 leukemia.
The subject of assay [3] is OVCAR-8 ovarian.
In assay [4] the test system is OVCAR-5 ovarian.
Assay [5] concerns OVCAR-4 ovarian.
In assay [6] the test system is SK-OV-3 ovarian.
For assay [7], the system named is OVCAR-3 ovarian.
Assay [8] relates to HS 578T breast.
Assay [9] deals with NCI/ADR-RES ovarian.
Assay [10] has as its system T-47D breast.
Assay [11] has as its system BT-549 breast.
Assay [12] concerns MDA-MB-435 melanoma.
Assay [13] has as its system SW-620 colon.
The test system of assay [14] is MCF7 breast.
Assay [15] has as its system HCT-116 colon.
Assay [16] deals with HCC-2998 colon.
The test system of assay [17] is KM12 colon.
The subject of assay [18] is IGROV1 ovarian.

Where “and” joins values, the source holds several entries; their conditions need not be identical. Equal entries are not always repeated. This is part of a sample that, as a whole, favours compounds with a hit. Of some 83,000 tested, about 20% had one in any assay.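 For each line, cells grew in 96-well plates with the test compound present at a single concentration for 48 hours.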 Calls of active or inactive are those of the source. The calls were made as follows: active = growth percent below 10; inactive = the rest.

Turning to `Cn1cc(-c2cc3c(Nc4ccc(CC(=O)Nc5cc(C(C)(C)C)on5)cc4)ncnc3[nH]2)cn1`, the growth in assay [1] was 2.58% (active); in assay [2], -2.19% (active) and -22.3% (active); in assay [3] it was 4.54% (active) and 2.06% (active); in [4], -8.65% (active) and 5.67% (active); in [5] it was -12.1% (active) and 5.44% (active); in assay [6], -5.62% (active) and -14.8% (active). The growth in [7] is -15.1% (active) and -6.62% (active); in assay [8] it was -22.4% (active) and -15.2% (active); in [9] it was 79.5% (inactive) and 80.3% (inactive); in assay [10], -1.6% (active) and -13.9% (active); in assay [11], -15% (active) and -15.8% (active); in [12], -42.3% (active) and -0.328% (active). In addition, the growth is -7.24% (active) and 1.5% (active) in assay [13]; 4.99% (active) and 7.91% (active) in assay [14]; 0.379% (active) and 1.42% (active) in [15]; -10.8% (active) and -2.61% (active) in [16]; -20.7% (active) and 3.37% (active) in assay [17].
As for `CCOC(=O)c1c(C)oc(C)c(C(=O)OCC)c1=O`, the growth is 118% (inactive) and 85% (inactive) in [1]; 85.9% (inactive) and 94.5% (inactive) in assay [2]; 104% (inactive) and 102% (inactive) in assay [3]; 114% (inactive) in assay [4]; 105% (inactive) and 94.6% (inactive) in [5]; 97.8% (inactive) and 95.3% (inactive) in [6]. The growth in [18] was 114% (inactive) and 94.7% (inactive); in assay [7], 105% (inactive) and 127% (inactive); in [8] it was 109% (inactive); in [9], 108% (inactive); in assay [10] it was 99.1% (inactive) and 87.7% (inactive); in [12], 111% (inactive) and 108% (inactive). Moreover, the growth in [13] was 104% (inactive) and 98.3% (inactive); in assay [14] it was 97.7% (inactive) and 97.4% (inactive); in assay [15] it was 97% (inactive) and 97.3% (inactive); in assay [16], 102% (inactive); in [17], 114% (inactive) and 117% (inactive).
For `Nc1ccc(N=Nc2ccc(S(=O)(=O)O)cc2)cc1S(=O)(=O)O`, the growth was 108% (inactive) and 157% (inactive) in assay [1]; 86.7% (inactive) and 40.2% (inactive) in assay [2]; 96.5% (inactive) and 79.6% (inactive) in [3]; 101% (inactive) and 107% (inactive) in [4]; 118% (inactive) and 87.9% (inactive) in assay [5]; 105% (inactive) and 106% (inactive) in assay [6]. The growth in [18] was 79.3% (inactive) and 76.1% (inactive); in [7], 108% (inactive) and 210% (inactive); in assay [9], 95.6% (inactive) and 99.4% (inactive); in assay [10] it was 97.9% (inactive) and 98.3% (inactive); in [13], 115% (inactive) and 97.8% (inactive); in assay [14], 104% (inactive) and 92.8% (inactive). Also, the growth in assay [15] is 90.2% (inactive) and 114% (inactive); in assay [16], 105% (inactive) and 94.5% (inactive); in assay [17], 96.1% (inactive) and 105% (inactive).
For the compound `CCCCCN(CCCCC)CC(O)c1cc2c(c3ccccc13)CCCC2` (stereo not given), the growth in assay [1] is 11.1% (inactive) and 14.2% (inactive); in assay [2], 15.4% (inactive) and 34.8% (inactive); in assay [3], 88.6% (inactive) and 94.3% (inactive); in [4], 66.9% (inactive) and 55.6% (inactive); in assay [5], 60.9% (inactive) and 59.9% (inactive); in assay [6], 84.2% (inactive) and 79% (inactive). Moreover, the growth was 48.9% (inactive) and -1.04% (active) in [18]; 71.9% (inactive) and 54.4% (inactive) in assay [7]; 70% (inactive) and 63.7% (inactive) in assay [9]; 51.1% (inactive) and 54.1% (inactive) in [10]; 88.8% (inactive) and 59.8% (inactive) in assay [11]; 83.4% (inactive) and 69.8% (inactive) in assay [12]. Besides, the growth in [13] is 28.9% (inactive) and 30.4% (inactive); in assay [14] it was 44.8% (inactive) and 23.5% (inactive); in [15], 20.2% (inactive) and 17.9% (inactive); in assay [16], 13.1% (inactive); in assay [17] it was 50.5% (inactive) and 35.3% (inactive).
Regarding `O=C(Cc1cccc2ccccc12)N/N=C/c1ccc2c(c1)CCC2`, the growth is 23% (inactive) in [1]; 75.1% (inactive) in [2]; 72.3% (inactive) in [3]; 80.9% (inactive) in [4]; 104% (inactive) in [5]; 83.2% (inactive) in assay [6]. Also, the growth in assay [18] was 47.8% (inactive); in assay [7], 75.8% (inactive); in assay [8] it was 85.3% (inactive); in [9], 31% (inactive); in assay [11] it was 92.5% (inactive); in assay [12], 7.56% (active). Moreover, the growth was 54.8% (inactive) in assay [13]; 80.5% (inactive) in assay [14]; 66.4% (inactive) in assay [15]; 81.9% (inactive) in [16]; 54.3% (inactive) in assay [17].
On to `COc1cc(NS(C)(=O)=O)ccc1Nc1c2ccccc2nc2c(C)cccc12`, for which the growth in assay [1] was 4.23% (active) and -21.5% (active); in assay [2] it was -36.4% (active) and -21.4% (active); in [3], 0.169% (active) and 1.18% (active); in assay [4] it was 4.75% (active) and 8.59% (active); in assay [5], 42.9% (inactive) and 62.8% (inactive); in [6] it was 5.9% (active) and 11.9% (inactive). Also, the growth in [18] is 2.93% (active) and 14.4% (inactive); in assay [7], -57% (active) and 24.6% (inactive); in [9], 27.7% (inactive) and 40.4% (inactive); in assay [10], 2.65% (active) and 4.75% (active); in assay [11] it was 3.76% (active) and 4.61% (active); in assay [12], 37.1% (inactive) and 45.7% (inactive). The growth is 6.14% (active) and 16.4% (inactive) in assay [13]; 14.1% (inactive) and 14% (inactive) in assay [14]; 0.292% (active) and 8.67% (active) in [15]; -60.5% (active) and -6.07% (active) in [16]; -32.8% (active) and 7.97% (active) in assay [17].
Turning to `O=C(/C=C/c1ccccn1)c1ccccc1O`, the growth in assay [1] was 4.76% (active); in assay [2] it was 2.44% (active) and -0.787% (active); in assay [3], 54.4% (inactive) and 84.8% (inactive); in assay [4] it was 77.1% (inactive) and 92.3% (inactive); in assay [5] it was 101% (inactive) and 88.2% (inactive); in assay [6], 111% (inactive) and 113% (inactive). In addition, the growth in [18] was 38.1% (inactive) and 66.6% (inactive); in [7], 84.4% (inactive) and 44.9% (inactive); in [9], 73.9% (inactive) and 93.4% (inactive); in [10], 68.7% (inactive) and 66% (inactive); in assay [11] it was 112% (inactive); in [12], 58.2% (inactive) and 75.2% (inactive). The growth in assay [13] was 46.1% (inactive) and 73.8% (inactive); in [14] it was 37.9% (inactive) and 37.4% (inactive); in [15], 44.6% (inactive); in [16] it was 9.46% (active) and 97.3% (inactive); in [17], 40.4% (inactive) and 48.2% (inactive).
As for `CC(C)N=c1cc2n(-c3ccc(Cl)cc3)c3ccccc3nc-2cc1Nc1ccc(Cl)cc1`, the growth in assay [1] is -35.4% (active) and 9.31% (active); in assay [2], 2.57% (active) and -21.9% (active) and -42.6% (active); in assay [3], 15.1% (inactive) and 48.7% (inactive) and 14.1% (inactive); in assay [4] it was 38.3% (inactive) and 49.6% (inactive) and 11.3% (inactive); in [6], 37.6% (inactive) and 52.9% (inactive) and 42.6% (inactive); in assay [7], -37.5% (active) and -71.1% (active) and -66.3% (active). For the same compound, the growth in assay [8] is -13.2% (active) and 13.1% (inactive); in assay [9] it was 23.2% (inactive) and -2.63% (active) and 39.2% (inactive); in assay [10], 38.3% (inactive) and 32.9% (inactive) and 41.5% (inactive); in assay [11], 41.2% (inactive) and 11.6% (inactive) and -4.5% (active); in [12] it was -25.6% (active) and -22.8% (active) and -46.2% (active); in assay [13], 13.4% (inactive) and 9.23% (active) and 6.7% (active). For the same compound, the growth was 11.9% (inactive) and 18.4% (inactive) and 10.5% (inactive) in assay [14]; -54.6% (active) and -63.1% (active) and -82.7% (active) in assay [15]; 16.8% (inactive) and -34.4% (active) and -17.4% (active) in assay [16]; 12.6% (inactive) and 5.23% (active) and -1.86% (active) in assay [17].
In the case of `CCc1c(CC(=O)O)c2cc(C)ccc2n1Cc1ccc(Cl)cc1`, the growth was 91.5% (inactive) and 146% (inactive) in assay [1]; 97.1% (inactive) in assay [2]; 82.9% (inactive) and 100% (inactive) in assay [3]; 98.2% (inactive) and 98.6% (inactive) in [4]; 97.9% (inactive) and 42.4% (inactive) in assay [6]; 93.8% (inactive) and 110% (inactive) in assay [7]. Further, the growth in assay [9] is 98.4% (inactive) and 98.7% (inactive); in assay [10], 86.3% (inactive) and -2.2% (active); in [11], 94% (inactive) and 183% (inactive); in assay [12] it was 114% (inactive) and 97.4% (inactive); in assay [13], 102% (inactive); in [14], 98.1% (inactive) and 95.4% (inactive). The growth in assay [15] was 97.1% (inactive) and 110% (inactive); in [16], 125% (inactive) and 98.4% (inactive); in assay [17] it was 96% (inactive) and 95.3% (inactive).
`COc1c(/C(C)=N/N=c2sc(C(C)=O)nn2-c2ccc(Cl)cc2)c(Oc2ccccc2)c(OC)c2occc12`: the growth is 107% (inactive) and 104% (inactive) in assay [1]; 107% (inactive) and 96.3% (inactive) in assay [2]; 102% (inactive) in [3]; 104% (inactive) and 97.7% (inactive) in assay [4]; 137% (inactive) and 107% (inactive) in assay [6]; 102% (inactive) and 94.5% (inactive) in assay [18]. For the same compound, the growth in [7] was 102% (inactive); in [8] it was 103% (inactive); in assay [9], 96.5% (inactive) and 99.7% (inactive); in [10], 98.7% (inactive) and 76.5% (inactive); in assay [11] it was 115% (inactive) and 103% (inactive); in assay [12], 103% (inactive) and 104% (inactive). The growth in assay [13] was 102% (inactive) and 92.8% (inactive); in assay [14] it was 99.9% (inactive) and 88.3% (inactive); in assay [15], 96.4% (inactive) and 77.8% (inactive); in assay [16], 107% (inactive) and 110% (inactive); in [17], 93.7% (inactive) and 96.5% (inactive).
